Records with an inconclusive call do not appear. Active and inactive are the calls of the source. Unless noted, calls come from the whole dose curve; as a rule, active = well fitted curve in the direction sought with a large enough effect in the repeat runs; inconclusive = weak or mixed curves; inactive = no such curve, though single readings can be large; an effect the other way counts as inactive or inconclusive.
Legend:
[1] = A CellTox Green Cytotoxicity Assay to monitor cytotoxicity in HepG2 cells - 8 hour (AID 1224890); note: nearly all actives have a fitted effect of over 45% in size
Outline: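 Fluorescent DNA-binding dye, 600 HepG2 cells/well, 5 h preincubation then compound in DMSO; same plates read at 0–40 h, 37 C.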

[2] = qHTS assay to identify small molecule antagonists of the estrogen receptor alpha (ER-alpha) signaling pathway using the BG1 cell line in the presence of 0.1 nM 17-beta-estradiol - cell viability counter screen (AID 1259241); note: nearly all actives have a fitted effect of over 40% in size; note: potency is the fitted concentration of half-maximal effect
Outline: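 Measures cytotoxicity alongside the ER-alpha antagonist readout: VM7Luc4E2 cells, charcoal-stripped serum, 0.1 nM 17beta-estradiol final, 22 hr compound incubation at 37C, CellTiter-Fluor fluorescence.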

[3] = molecular target: Androgen receptor (Homo sapiens) (UniProt P10275); assay: qHTS assay to identify small molecule antagonists of the androgen receptor (AR) signaling pathway using the MDA cell line in the presence of 0.5 nM R1881 (AID 1259243); note: nearly all actives have a fitted effect of over 50% in size
Androgen receptor (Homo sapiens), sequence (P10275 whole entry, looked up): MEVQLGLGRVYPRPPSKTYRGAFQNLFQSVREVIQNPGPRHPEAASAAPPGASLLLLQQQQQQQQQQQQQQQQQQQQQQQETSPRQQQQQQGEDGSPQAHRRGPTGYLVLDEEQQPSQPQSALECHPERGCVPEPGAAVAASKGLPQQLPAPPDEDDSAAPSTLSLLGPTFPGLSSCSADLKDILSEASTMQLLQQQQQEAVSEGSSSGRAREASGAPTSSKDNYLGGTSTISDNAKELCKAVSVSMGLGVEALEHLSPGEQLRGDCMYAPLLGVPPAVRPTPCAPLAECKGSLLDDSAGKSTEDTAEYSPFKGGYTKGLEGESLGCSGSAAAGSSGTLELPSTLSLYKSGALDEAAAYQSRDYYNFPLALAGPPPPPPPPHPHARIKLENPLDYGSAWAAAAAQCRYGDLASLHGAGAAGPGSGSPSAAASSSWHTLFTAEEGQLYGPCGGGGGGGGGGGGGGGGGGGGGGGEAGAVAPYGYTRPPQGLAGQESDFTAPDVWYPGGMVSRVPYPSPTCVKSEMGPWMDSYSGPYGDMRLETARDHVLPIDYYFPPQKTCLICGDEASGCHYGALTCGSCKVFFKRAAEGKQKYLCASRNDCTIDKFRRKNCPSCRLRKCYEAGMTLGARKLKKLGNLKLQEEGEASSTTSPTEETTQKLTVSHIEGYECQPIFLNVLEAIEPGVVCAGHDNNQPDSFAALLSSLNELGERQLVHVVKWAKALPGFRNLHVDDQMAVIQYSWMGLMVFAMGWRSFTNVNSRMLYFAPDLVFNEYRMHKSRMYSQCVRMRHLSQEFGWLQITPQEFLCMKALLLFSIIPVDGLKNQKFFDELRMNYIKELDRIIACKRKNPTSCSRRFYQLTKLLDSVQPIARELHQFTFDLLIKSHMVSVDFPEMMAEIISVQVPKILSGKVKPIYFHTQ
Outline: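 Cells: MDA-kb2 (MMTV-luc). Stimulus: 0.5 nM R1881. Time: 16 hr, 37C, no CO2. Detection: ONE-Glo luminescence after 30 min at RT.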

[4] = molecular target: Estrogen receptor (Homo sapiens) (UniProt P03372); assay: qHTS assay to identify small molecule antagonists of the estrogen receptor alpha (ER-alpha) signaling pathway using the BG1 cell line in the presence of 0.1 nM 17-beta-estradiol (AID 1259244); note: nearly all actives have a fitted effect of over 50% in size; note: potency is the fitted concentration of half-maximal effect
Estrogen receptor (Homo sapiens), sequence (P03372 whole entry, looked up): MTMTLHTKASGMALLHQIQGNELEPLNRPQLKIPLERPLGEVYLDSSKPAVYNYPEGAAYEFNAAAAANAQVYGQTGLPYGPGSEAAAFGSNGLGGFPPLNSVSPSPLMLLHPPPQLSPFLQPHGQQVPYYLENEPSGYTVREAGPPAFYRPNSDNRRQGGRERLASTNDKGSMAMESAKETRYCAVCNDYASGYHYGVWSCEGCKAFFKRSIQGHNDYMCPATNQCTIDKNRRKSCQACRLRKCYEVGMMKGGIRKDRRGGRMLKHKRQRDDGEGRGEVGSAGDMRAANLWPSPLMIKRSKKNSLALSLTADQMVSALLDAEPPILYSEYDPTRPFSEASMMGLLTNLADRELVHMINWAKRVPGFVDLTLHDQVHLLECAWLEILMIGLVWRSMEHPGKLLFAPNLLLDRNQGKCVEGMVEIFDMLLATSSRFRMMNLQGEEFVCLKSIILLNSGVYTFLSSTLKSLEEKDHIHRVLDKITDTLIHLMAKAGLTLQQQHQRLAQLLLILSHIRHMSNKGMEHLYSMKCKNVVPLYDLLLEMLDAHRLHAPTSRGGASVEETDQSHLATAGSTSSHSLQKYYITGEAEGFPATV
Outline: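 Seeding of stripped-serum-adapted VM7Luc4E2 cells, 24 h attachment, compound transfer, then 0.1 nM final 17beta-estradiol; after 22 h incubation, ONE-Glo reagent and luminescence reading.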

[5] = qHTS assay to identify small molecule HDAC inhibitors (AID 1259364); note: potency is the fitted concentration of half-maximal effect;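 note: wild-type HCT-116 cells with endogenous class I/II HDAC activity; nearly all actives have a fitted effect of over 45% in size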; for activity change, negative = inhibition: top concentration of the series differs between compounds
Outline: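 After a 2 hr compound incubation (37C, 5% CO2), HCT-116 cells seeded at 1,500/well the day before received HDAC-Glo reagent; signal read as luminescence after 30 min at room temperature.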

[6] = qHTS assay to identify small molecule HDAC inhibitors - cell viability counter screen (AID 1259365); note: series mostly up to about 92 µM; nearly all actives have a fitted effect of over 50% in size
Outline: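 Following a 2hr exposure of overnight-plated wild-type HCT-116 cells to DMSO-delivered compounds, CellTiter-Glo was added and luminescence recorded after 30min at room temperature.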

[7] = qHTS assay to identify small molecule agonists of the sonic hedgehog signaling (Shh) pathway - cell viability counter screen (AID 1259366); note: nearly all actives have a fitted effect of over 50% in size; note: potency is the fitted concentration of half-maximal effect
Outline: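 After a 4hr attachment at 37C, NIH/3T3 cells bearing an integrated Gli1-driven luciferase reporter were dosed with compounds. Treatment lasted 24hr, with the final hour including CellTiter-Fluor for a fluorescence viability measurement.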

[8] = qHTS assay to identify small molecule antagonists of the sonic hedgehog signaling (Shh) pathway - cell viability counter screen (AID 1259367); note: nearly all actives have a fitted effect of over 55% in size; note: potency is the fitted concentration of half-maximal effect
Outline: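 Viability was read by CellTiter-Fluor fluorescence in the same wells, reagent added 23 hr into compound treatment and incubated 1 hr at 37C. The 3T3 Gli1-Luc reporter cells (2,000/well) received conditioned medium after compound and ran 24 hr.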

[9] = qHTS assay to identify small molecule antagonists of the androgen receptor (AR) signaling pathway using the MDA cell line in the presence of 0.5 nM R1881 - cell viability counter screen (AID 1259242); note: nearly all actives have a fitted effect of over 45% in size
Outline: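 Human breast carcinoma MDA-kb2 cells, cultured without CO2, receive compounds alongside 0.5 nM (final) R1881 agonist. After 16 hr at 37C, viability is taken as live-cell protease signal.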

[10] = qHTS assay to identify small molecule phospholipidosis (PLD) inducers (AID 1259344; active = well fitted curve in the direction sought with a large enough effect; an effect the other way counts as inactive or inconclusive)
Outline: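 Phospholipid accumulation was scored by imaging: fixed, Hoechst-counterstained HepG2 cells stained with LipidTOX Red after 24 h compound exposure at 37 C. Read-outs were pit count and pit intensity per well or per cell, with amiodarone and DMSO controls.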
% is set by controls: 0 for no effect and ±100 for the full control effect.

O=C(C1CCCCC1)N1CC(=O)N2CCCc3ccccc3C2C1 (stereo not given)
inactive: Potency [1] | Potency [2] | Potency [3] | Potency [4] | Potency [5] | outcome [6] | Potency [7] | Potency [8]

c1ccc(CN(Cc2ccccc2)Cc2ccccc2)cc1
inactive: Potency [1] | Potency [2] | Potency [9] | Potency [5] | Potency [7] | Potency [8]

CCC(C(=O)O)c1ccc(N2Cc3ccccc3C2=O)cc1 (stereo not given)
inactive: Potency [1] | Potency [2] | Potency [3] | Potency [7]
active: Potency [5] 2660 nM

CC(C)Cc1nccs1
inactive: Potency [1] | Potency [2] | Potency [9] | Potency [5] | outcome [6] | Potency [7] | Potency [8]

CC(CN=Cc1ccccc1O)N=Cc1ccccc1O (stereo not given)
inactive: Potency [1] | Potency [2] | Potency [9] | Potency [5] | outcome [6] | Potency [7] | Potency [8]

C=CC(C)CCC=C(C)C (stereo not given)
inactive: Potency [1] | Potency [2] | Potency [9] | Potency [5] | outcome [6] | Potency [7] | Potency [8]

O=C(Cl)c1cc(Cl)cc(Cl)c1
inactive: Potency [1] | Potency [2] | Potency [9] | Potency [5] | outcome [6] | Potency [7] | Potency [8]

CC/C=C/CCO
inactive: Potency [1] | Potency [2] | Potency [9] | Potency [5] | Potency [7] | Potency [8]

COC=O
inactive: cytotoxicity increase [1] -0.393% [at 6.97 µM] | activity change, negative = cytotoxicity [2] 7.16% [at 8.39 µM] | viability change, negative = cytotoxic [9] 2.17% [at 8.39 µM] | activity change, negative = inhibition [5] 0.883% [at 8.39 µM] | activity change, negative = cytotoxicity [6] -4.91% [at 8.39 µM] | viability change, negative = cytotoxic [7] 14% [at 8.39 µM] | viability change, negative = cytotoxic [8] 5.98% [at 8.39 µM]

CC1(C)CC(O)CC(C)(C)N1[O]
inactive: Potency [1] | Potency [2] | Potency [9] | Potency [5] | outcome [6] | Potency [7] | Potency [8]

Cc1nc2sccn2c(=O)c1CCN1CCC(=C(c2ccc(F)cc2)c2ccc(F)cc2)CC1
inactive: Potency [1] | Potency [2] | Potency [9] | Potency [5] | Potency [7] | Potency [8]

S=c1[nH][nH]c(=S)s1
inactive: Potency [1] | Potency [2] | Potency [9] | Potency [5] | outcome [6] | Potency [7] | Potency [8]

CCC1=C(C)CN(C(=O)NCCc2ccc(S(=O)(=O)NC(=O)NC3CCC(C)CC3)cc2)C1=O (stereo not given)
inactive: Potency [1] | Potency [2] | Potency [3] | Potency [4] | Potency [10] | Potency [5] | outcome [6] | Potency [7] | Potency [8]

CC(C)C[C@H](NC(=O)[C@H](Cc1ccccc1)NC(=O)c1cnccn1)B(O)O
inactive: Potency [1] | Potency [10] | Potency [5] | outcome [6]
active: Potency [2] 266 nM | Potency [4] 59.6 nM | Potency [7] 1060 nM | Potency [8] 5310 nM

CCC(C)CCCC(C)(C)O (stereo not given)
inactive: Potency [1] | Potency [2] | Potency [9] | Potency [5] | outcome [6] | Potency [7] | Potency [8]

O=C(Nc1ccc2c(c1)Cc1ccccc1-2)C(F)(F)F
inactive: Potency [1] | Potency [2] | Potency [9] | outcome [6] | Potency [7] | Potency [8]

CCC(=O)O[C@]1(C(=O)COC)[C@@H](C)C[C@H]2[C@@H]3CCC4=CC(=O)C=C[C@]4(C)C3(F)[C@@H](O)C[C@@]21C (stereo not given in full)
inactive: Potency [1] | Potency [2] | Potency [9] | Potency [5] | Potency [7] | Potency [8]

O=[N+]([O-])c1ccccc1CCO
inactive: Potency [1] | Potency [2] | Potency [9] | Potency [5] | Potency [7]

CS(C)=O
inactive: Potency [1] | Potency [2] | Potency [9] | Potency [5] | outcome [6] | Potency [7] | Potency [8]

Cc1c(Cl)cccc1[N+](=O)[O-]
inactive: Potency [1] | Potency [2] | Potency [9] | Potency [5] | Potency [7] | Potency [8]

CCOc1ccccc1O
inactive: Potency [1] | Potency [2] | Potency [9] | Potency [5] | outcome [6] | Potency [7] | Potency [8]

O=C(O)c1cc(C(=O)O)cc([N+](=O)[O-])c1
inactive: Potency [1] | Potency [2] | Potency [9] | Potency [5] | outcome [6] | Potency [7] | Potency [8]

C=CC(O)CCCCC (stereo not given)
inactive: Potency [1] | Potency [2] | Potency [9] | Potency [5] | Potency [7]

Nc1ccc(F)cc1F
inactive: Potency [1] | Potency [2] | Potency [3] | Potency [4] | Potency [5] | outcome [6] | Potency [7] | Potency [8]

O=[N+]([O-])c1cccc(I)c1
inactive: Potency [1] | Potency [2] | Potency [9] | Potency [5] | outcome [6] | Potency [7] | Potency [8]

CCCCCC1CCC(=O)O1 (stereo not given)
inactive: Potency [1] | Potency [2] | Potency [9] | Potency [5] | Potency [7] | Potency [8]

O=C(O)c1ccccc1[N+](=O)[O-]
inactive: Potency [1] | Potency [2] | Potency [9] | Potency [5] | Potency [7] | Potency [8]
